This passage reports Percent Effect results from ChEMBL document CHEMBL3988442, “University of Dundee, Small-Polar-MMV Screening Library” (2021).

Holding throughout (parameters): scale not given: direction of the effect not stated beside the values
Assay [1] has as its target Protein translocase subunit SecA (Escherichia coli (strain K12)) (UniProt P10408). The assay is described as follows: Assay to Identify E. coli SecA ATPase Inhibitors. The class given is functional. The settings on record: 30 µM.
Assay [2] concerns the target T1, Ubiquitin-activating enzyme e1, putative (Leishmania donovani (strain BPK282A1)) (UniProt E9BSI1).
T1 sequence (whole entry): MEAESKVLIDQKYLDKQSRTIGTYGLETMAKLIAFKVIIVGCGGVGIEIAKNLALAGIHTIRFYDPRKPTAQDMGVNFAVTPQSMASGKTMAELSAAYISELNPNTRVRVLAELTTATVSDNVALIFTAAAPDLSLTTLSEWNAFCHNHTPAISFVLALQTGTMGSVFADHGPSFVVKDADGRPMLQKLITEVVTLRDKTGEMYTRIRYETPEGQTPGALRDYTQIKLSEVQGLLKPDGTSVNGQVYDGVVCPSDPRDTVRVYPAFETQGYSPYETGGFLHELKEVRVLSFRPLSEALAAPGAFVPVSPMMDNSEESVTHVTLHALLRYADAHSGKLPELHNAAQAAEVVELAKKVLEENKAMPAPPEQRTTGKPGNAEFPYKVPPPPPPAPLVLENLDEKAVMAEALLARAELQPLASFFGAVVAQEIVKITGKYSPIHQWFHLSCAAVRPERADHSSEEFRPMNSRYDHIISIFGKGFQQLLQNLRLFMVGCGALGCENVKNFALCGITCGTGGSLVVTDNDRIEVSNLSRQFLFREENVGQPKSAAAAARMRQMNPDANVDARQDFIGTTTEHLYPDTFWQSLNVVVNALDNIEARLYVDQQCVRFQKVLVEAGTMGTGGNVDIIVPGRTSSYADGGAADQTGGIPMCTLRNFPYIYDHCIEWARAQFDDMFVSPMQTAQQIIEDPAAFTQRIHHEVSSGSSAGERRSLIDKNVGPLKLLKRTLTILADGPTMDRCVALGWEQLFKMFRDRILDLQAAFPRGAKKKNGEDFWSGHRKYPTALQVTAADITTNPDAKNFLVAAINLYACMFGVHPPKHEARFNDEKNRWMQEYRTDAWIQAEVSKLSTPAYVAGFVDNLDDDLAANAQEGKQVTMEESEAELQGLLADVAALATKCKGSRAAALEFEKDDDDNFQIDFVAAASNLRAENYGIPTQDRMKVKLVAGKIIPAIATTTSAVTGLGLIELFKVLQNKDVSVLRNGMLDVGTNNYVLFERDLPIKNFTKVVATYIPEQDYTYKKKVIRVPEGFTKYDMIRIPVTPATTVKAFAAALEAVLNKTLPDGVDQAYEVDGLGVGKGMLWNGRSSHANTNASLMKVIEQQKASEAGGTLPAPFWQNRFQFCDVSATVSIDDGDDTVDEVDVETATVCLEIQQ
The assay is described as follows: Leishmania donovani Ubiquitin Activating Enzyme (LdE1). Type of assay: functional. The settings on record: 30 µM.

Assay [3] concerns the target AMP-activated protein kinase, AMPK (Homo sapiens) (UniProt P54646+O43741+P54619+Q9UGJ0+Q9Y478+Q13131+Q9UGI9). The assay is described as follows: AMP-dependent Kinase enzyme assay. An in vitro enzyme assay that detects ADP turnover that is directly proportional to AMPK activity. This uses naive AMPK that is activated during the assay with MK-8722. Type of assay: functional. The settings on record: 30 µM.

Assay [4] deals with Sialic acid-binding Ig-like lectin 9 (Homo sapiens) (UniProt Q9Y336). The assay is described as follows: Hs-Siglec9 ALPHAscreen SOP 20170721. The settings on record: 10 µM.
Sialic acid-binding Ig-like lectin 9 (Homo sapiens), sequence (Q9Y336 whole entry): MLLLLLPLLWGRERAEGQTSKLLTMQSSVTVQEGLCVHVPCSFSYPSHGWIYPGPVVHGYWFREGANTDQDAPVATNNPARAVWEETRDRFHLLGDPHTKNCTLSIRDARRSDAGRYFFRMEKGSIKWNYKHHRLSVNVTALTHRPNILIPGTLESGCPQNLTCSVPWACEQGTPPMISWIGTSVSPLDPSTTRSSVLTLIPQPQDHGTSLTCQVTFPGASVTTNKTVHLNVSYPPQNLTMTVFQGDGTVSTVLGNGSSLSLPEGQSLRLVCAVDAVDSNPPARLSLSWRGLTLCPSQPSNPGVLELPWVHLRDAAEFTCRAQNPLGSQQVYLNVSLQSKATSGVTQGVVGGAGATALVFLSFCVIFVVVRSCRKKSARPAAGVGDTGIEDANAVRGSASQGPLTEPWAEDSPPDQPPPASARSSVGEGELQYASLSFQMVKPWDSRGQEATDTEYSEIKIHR
A further assay relates to Trypanosoma cruzi. The assay is described as follows: Trypanosoma cruzi phosphomannomutase and mannose-1-phosphate guanylyltransferase assay. Type of assay: functional. The conditions noted are these: 10 µM.
In assay [5] the target is T2, Arginase-2, mitochondrial (Homo sapiens) (UniProt P78540).
T2 sequence (whole entry): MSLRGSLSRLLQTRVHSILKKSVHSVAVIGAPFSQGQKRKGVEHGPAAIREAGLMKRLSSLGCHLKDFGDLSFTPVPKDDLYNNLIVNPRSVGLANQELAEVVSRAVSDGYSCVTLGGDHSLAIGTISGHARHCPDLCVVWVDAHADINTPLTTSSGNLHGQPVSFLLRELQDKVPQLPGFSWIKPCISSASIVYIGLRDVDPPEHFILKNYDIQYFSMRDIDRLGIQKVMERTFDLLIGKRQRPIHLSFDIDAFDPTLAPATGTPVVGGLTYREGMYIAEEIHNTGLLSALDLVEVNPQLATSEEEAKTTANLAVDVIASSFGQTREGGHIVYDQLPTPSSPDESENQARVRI
The assay is described as follows: in vitro enzyme assay to detect the production of urea directly proportional to the activity of Arginase II. Also: in the data most compounds retested in dose-response had high values. The class given is functional. The conditions noted are these: 33.3 µM.

The target of assay [6] is T3, Proteasome subunit beta (Trypanosoma cruzi) (UniProt O96673).
T3 sequence (whole entry): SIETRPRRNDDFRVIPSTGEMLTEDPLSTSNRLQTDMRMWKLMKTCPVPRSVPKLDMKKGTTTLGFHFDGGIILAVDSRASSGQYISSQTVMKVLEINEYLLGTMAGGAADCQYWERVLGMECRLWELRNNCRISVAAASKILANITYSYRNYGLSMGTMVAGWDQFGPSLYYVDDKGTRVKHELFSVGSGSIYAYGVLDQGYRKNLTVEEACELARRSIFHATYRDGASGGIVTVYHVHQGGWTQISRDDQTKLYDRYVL
Kind of assay: Trypanosoma cruzi proteasome chymotrypsin-like activity (TcProtChymo) assay. Also: in the data most compounds retested in dose-response had high values. Type of assay: functional. The conditions noted are these: 9.37 µM.

A further assay is filed under the species Homo sapiens. The assay is described as follows: To identify inhibition of the IFN signalling (Jak-Stat) pathway via expression of an eGFP reporter gene under the control of an IFN-stimulated response element (ISRE) containing MxA promoter. Type of assay: functional. The settings on record: 30 µM. In general terms: Reporter assays use an easily measured gene product as a stand-in for the process of interest.

For assay [7], the target named is T4, Tyrosyl-tRNA synthetase, putative (Trypanosoma cruzi (strain CL Brener)) (UniProt Q4DSP6).
T4 sequence (whole entry): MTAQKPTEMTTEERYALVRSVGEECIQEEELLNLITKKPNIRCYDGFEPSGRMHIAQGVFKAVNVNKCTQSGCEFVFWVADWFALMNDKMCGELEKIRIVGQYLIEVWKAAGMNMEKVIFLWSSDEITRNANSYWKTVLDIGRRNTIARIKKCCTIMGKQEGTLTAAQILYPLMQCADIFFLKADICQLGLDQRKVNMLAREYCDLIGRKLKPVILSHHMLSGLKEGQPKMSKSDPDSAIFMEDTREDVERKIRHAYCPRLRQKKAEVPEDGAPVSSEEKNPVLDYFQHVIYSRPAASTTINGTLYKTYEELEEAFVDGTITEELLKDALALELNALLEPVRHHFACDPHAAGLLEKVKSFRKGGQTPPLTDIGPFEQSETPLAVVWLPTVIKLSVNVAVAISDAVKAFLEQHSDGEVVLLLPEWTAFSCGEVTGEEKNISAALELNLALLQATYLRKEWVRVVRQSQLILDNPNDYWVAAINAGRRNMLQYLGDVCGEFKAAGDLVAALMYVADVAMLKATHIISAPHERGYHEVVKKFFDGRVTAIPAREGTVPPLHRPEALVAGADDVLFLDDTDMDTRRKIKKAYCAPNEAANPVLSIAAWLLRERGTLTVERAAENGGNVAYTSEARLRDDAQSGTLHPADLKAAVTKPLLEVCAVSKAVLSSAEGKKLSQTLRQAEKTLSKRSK
The assay is described as follows: Trypanosoma cruzi tyrosyl tRNA synthetase (TcYRS) _High Tyrosine SOP. Also: in the data most compounds retested in dose-response had high values. Type of assay: functional. The settings on record: 30 µM.

Assay [8] deals with T4, Tyrosyl-tRNA synthetase, putative (Trypanosoma cruzi (strain CL Brener)). The assay is described as follows: Trypanosoma cruzi tyrosyl tRNA synthetase (TcYRS) SOP. The class given is functional. The settings on record: 30 µM.
For assay [9], the target named is Chromo domain-containing protein 1 (Saccharomyces cerevisiae (strain ATCC 204508 / S288c) (Baker's yeast)) (UniProt P32657). The assay is described as follows: ScCHD-1 Enzyme Inhibition Assay. Also: in the data most compounds retested in dose-response had high values. The settings on record: 30 µM. The class given is functional.
Chromo domain-containing protein 1 (Saccharomyces cerevisiae (strain ATCC 204508 / S288c) (Baker's yeast)), sequence (P32657 whole entry, the tested form may be a part): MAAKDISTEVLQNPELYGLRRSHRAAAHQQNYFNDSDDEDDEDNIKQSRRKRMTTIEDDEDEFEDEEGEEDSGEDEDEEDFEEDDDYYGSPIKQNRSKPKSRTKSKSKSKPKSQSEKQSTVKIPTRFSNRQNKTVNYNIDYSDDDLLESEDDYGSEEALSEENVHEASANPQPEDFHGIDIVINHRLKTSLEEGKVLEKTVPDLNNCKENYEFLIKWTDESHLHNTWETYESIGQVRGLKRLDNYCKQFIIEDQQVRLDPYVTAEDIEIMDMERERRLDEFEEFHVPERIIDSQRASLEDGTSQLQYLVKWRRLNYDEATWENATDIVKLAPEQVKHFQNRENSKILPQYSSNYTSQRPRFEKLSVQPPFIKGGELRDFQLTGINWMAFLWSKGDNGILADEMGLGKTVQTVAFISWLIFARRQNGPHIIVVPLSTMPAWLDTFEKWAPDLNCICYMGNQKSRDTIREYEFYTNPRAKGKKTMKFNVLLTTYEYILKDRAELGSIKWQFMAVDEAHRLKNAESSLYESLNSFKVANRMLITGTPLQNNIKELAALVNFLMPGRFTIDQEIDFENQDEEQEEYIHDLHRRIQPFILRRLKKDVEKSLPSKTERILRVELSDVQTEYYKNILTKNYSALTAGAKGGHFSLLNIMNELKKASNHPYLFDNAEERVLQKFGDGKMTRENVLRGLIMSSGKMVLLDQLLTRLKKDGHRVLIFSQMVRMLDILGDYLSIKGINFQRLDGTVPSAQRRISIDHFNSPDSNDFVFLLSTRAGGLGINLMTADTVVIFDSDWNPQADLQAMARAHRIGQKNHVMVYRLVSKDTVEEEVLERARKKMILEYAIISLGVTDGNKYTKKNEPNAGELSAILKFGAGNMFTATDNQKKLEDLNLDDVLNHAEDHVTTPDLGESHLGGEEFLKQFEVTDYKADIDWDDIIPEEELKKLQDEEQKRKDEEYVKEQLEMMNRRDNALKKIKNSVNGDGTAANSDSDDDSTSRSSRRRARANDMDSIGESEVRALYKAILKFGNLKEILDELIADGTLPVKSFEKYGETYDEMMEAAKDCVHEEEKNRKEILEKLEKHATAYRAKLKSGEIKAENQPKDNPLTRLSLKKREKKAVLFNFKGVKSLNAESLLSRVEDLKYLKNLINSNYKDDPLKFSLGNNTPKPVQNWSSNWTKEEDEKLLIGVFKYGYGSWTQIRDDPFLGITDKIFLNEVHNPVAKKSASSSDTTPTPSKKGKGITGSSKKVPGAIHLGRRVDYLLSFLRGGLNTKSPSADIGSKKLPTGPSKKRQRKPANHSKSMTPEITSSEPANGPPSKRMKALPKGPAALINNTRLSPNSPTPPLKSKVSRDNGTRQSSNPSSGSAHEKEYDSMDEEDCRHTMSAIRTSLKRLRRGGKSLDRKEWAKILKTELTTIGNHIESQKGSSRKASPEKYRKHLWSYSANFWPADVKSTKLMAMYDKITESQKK

SMILES strings stand for the structures. For some of these results: Potency and affinity values are given separately.

Protein translocase subunit SecA (Escherichia coli (strain K12)), sequence (P10408 whole entry): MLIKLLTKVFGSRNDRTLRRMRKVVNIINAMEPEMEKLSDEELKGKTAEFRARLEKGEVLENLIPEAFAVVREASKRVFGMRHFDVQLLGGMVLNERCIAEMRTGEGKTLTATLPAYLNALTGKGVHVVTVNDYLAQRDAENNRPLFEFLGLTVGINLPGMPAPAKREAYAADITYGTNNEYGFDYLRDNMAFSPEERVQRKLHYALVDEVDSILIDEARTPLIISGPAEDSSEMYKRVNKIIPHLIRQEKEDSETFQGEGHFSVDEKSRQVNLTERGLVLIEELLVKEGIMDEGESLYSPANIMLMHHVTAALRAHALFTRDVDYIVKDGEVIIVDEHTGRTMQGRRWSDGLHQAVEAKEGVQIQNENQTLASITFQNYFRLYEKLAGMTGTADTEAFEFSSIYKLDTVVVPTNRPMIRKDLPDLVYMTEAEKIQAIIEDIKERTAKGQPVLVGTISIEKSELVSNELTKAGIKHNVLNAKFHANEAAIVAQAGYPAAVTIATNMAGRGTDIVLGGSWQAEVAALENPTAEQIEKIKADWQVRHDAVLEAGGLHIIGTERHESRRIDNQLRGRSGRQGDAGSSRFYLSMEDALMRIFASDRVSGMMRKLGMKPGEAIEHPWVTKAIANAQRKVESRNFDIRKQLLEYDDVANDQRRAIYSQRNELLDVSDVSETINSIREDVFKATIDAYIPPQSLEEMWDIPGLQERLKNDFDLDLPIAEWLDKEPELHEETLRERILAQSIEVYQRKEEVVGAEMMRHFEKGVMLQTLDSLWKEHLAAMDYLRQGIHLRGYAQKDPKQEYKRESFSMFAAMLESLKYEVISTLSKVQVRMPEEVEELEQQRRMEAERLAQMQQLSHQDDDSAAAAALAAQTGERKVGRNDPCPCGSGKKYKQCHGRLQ

`c1cncc(CN2CCc3ncnc(C4CCOC4)c3CC2)c1` (stereo unspecified): the Percent Effect in assay [1] is 1.94%; in assay [2], 21.3%; in assay [3] it was 13.3%; in assay [4], -7%; in the assay with Trypanosoma cruzi, -4.92%; in assay [5] it was 2.1%. The Percent Effect in assay [6] is 7.14%; in the assay filed under Homo sapiens, 15.9%; in assay [7], 5.32%; in assay [8], 6.41%; in assay [9] it was -0.839%.

In the case of `O=C(CN1CCCCC1C1OCCO1)Nc1ccc(F)c(F)c1` (stereo unspecified), the Percent Effect was -3.75% in assay [1]; 5.41% in assay [2]; 1.85% in assay [3]; -4.88% in assay [4]; -1.95% in the assay on Trypanosoma cruzi; 0% in assay [5]. For the same molecule, the Percent Effect was 6.68% in [6]; 17.6% in the assay filed under Homo sapiens; 1.98% in assay [7]; 6.1% in assay [8]; 2.05% in assay [9].

Regarding `Cc1cc(C)nc(Nc2cccc(C3CCCN(C)C3)n2)n1` (stereo unspecified), the Percent Effect in assay [1] is -4.27%; in assay [2], 1.35%; in [3], 9.63%; in assay [4], -3.78%; in the assay with Trypanosoma cruzi, 2.77%; in [5], -3.94%. For the same molecule, the Percent Effect in assay [6] was 4.68%; in the assay filed under Homo sapiens, -3.42%; in [7], 2.15%; in [8] it was 6.49%; in assay [9], -16.2%.

In the case of `CCN(CC)C(=O)c1nnn(Cc2ccccc2)c1OC`, the Percent Effect was -6.72% in assay [1]; -1.33% in assay [2]; 3.11% in assay [3]; 2.1% in assay [4]; -4.52% in the assay with Trypanosoma cruzi; -4.05% in assay [5]. Also, the Percent Effect in [6] was 8.32%; in the assay listed under Homo sapiens, -11.4%; in assay [7] it was 6.35%; in assay [8], 5.13%; in assay [9] it was -1.8%.

For the molecule `CC1N(CC2CC2)C(=O)COC12CCN(Cc1nccs1)CC2` (stereo unspecified), the Percent Effect in assay [1] was -2.73%; in [2], 11%; in assay [3], -7.81%; in [4] it was 11.6%; in the assay on Trypanosoma cruzi, 5.56%; in assay [5] it was -2%. Also, the Percent Effect in assay [6] was 11.2%; in the assay filed under Homo sapiens, -5.88%; in [7], 4.17%; in assay [8] it was 6.17%; in assay [9] it was -5.43%.

Regarding `Cc1ncc2c(n1)CN(Cc1nnc(Cc3ccccc3)o1)CC2`, the Percent Effect was -2.29% in [1]; 24.3% in assay [2]; -11.8% in assay [3]; 1.92% in assay [4]; 5.66% with Trypanosoma cruzi; 4.99% in [5]. Further, the Percent Effect in assay [6] is 13.8%; in the assay filed under Homo sapiens, -0.54%; in assay [7] it was 29.7%; in [8] it was 28.1%; in assay [9], -9.78%.

On to `CC(O)CN1CCN(C(=O)c2cn(-c3ccccc3Cl)nn2)CC1` (stereo unspecified), for which the Percent Effect in [1] was -1.74%; in assay [2], 10.8%; in assay [3], -3.04%; in [4], 16.5%; in the assay with Trypanosoma cruzi it was 2.44%; in assay [5], 5.71%. In addition, the Percent Effect in assay [6] is 4.21%; in the assay listed under Homo sapiens, -2.08%; in assay [7], 3.23%; in [8], 13.6%; in assay [9], -4.02%.

As for `COCCN1CCC(CN(CC2CCCO2)C(=O)CCNC(C)=O)CC1` (stereo unspecified), the Percent Effect in assay [1] is -1.45%; in [2], -4.17%; in assay [3] it was -2.84%; in [4] it was -5.53%; in the assay with Trypanosoma cruzi it was -1.26%; in [5], 0.883%. Also, the Percent Effect in assay [6] is 1.75%; in the assay listed under Homo sapiens, -4.52%; in assay [7], 0%; in [8] it was 0%; in [9], 1.82%.

With `Cc1ccc(CN2CC[C@H]3C[C@@H](c4nc(C5CC5)cs4)O[C@@H]3C2)o1`, the Percent Effect in assay [1] was -2.45%; in [2], 2.6%; in assay [3] it was 0.23%; in assay [4] it was 10%; in the assay with Trypanosoma cruzi it was 10.1%; in assay [5], -48.3%. In addition, the Percent Effect in assay [6] was 16.3%; in the assay filed under Homo sapiens, 36.5%; in assay [7] it was 10.8%; in [8] it was 16.1%; in assay [9], -1.64%.

In the case of `O=C(c1cscn1)N1C[C@H]2CCCC(OCc3cccnc3)[C@H]2C1` (stereo partly specified), the Percent Effect in assay [1] is -5.26%; in [2], 5.33%; in [3], -2.55%; in assay [4] it was 2.64%; with Trypanosoma cruzi, -0.193%; in assay [5], -37.5%. The Percent Effect in assay [6] was 9.06%; in the assay filed under Homo sapiens, -6.53%; in assay [7], 1.04%; in assay [8] it was 12.5%; in assay [9] it was -5%.

`Cc1csc(CNC(=O)Nc2cc(C(F)(F)F)c[nH]c2=O)n1`: the Percent Effect in [1] is -1.61%; in assay [2], 6.94%; in assay [3] it was 2.39%; in assay [4] it was 2.89%; in the assay on Trypanosoma cruzi it was 6.71%; in [5] it was 1.77%. The Percent Effect in [6] is 13.3%; in the assay listed under Homo sapiens, 8.26%; in [7], 7.37%; in [8], 10.3%; in [9], -3.2%.
